From PubChem BioAssay (NCATS)
Records with an inconclusive call do not appear. Activity calls are given as the source filed them. The call rests on the fitted dose curve; in most records, active means well fitted curve in the direction sought with a large enough effect; inconclusive means small, poorly fitted or top-dose-only effect, or another doubt; inactive means no such curve, though single readings can be large; an effect the other way counts as inactive or inconclusive.

Experiments:
[1] = Cellular Toxicity (caspase-3) Mesangial (AID 660); details: mesangial cells, normalized: DMSO 0%, 100 µM tamoxifen 100%; at 91.7 µM (top of the series);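 further: combined caspase 3 and 7 activity read by Caspase-Glo luminescence; cells exposed to compound for 16 h before the caspase read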
Outline: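 Concentration-response qHTS: compound-induced rise in caspase 3/7 luminescence in human mesangial cells after 16 h, normalized to DMSO and 100 uM tamoxifen controls.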

[2] = Cellular Toxicity (caspase-3) SK-N-SH (AID 661);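 further: 0% = DMSO basal and 100% = 10 µM staurosporine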
Outline: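 Caspase 3/7 activation is measured as a luminescence increase from aminoluciferin released by substrate cleavage in SK-N-SH cells after 16 hr compound treatment; values are AC50 from concentration-response curves.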

[3] = Cellular Toxicity (caspase-3) H-4-II-E (AID 663); details: H-4-II-E rat hepatoma, scaled: DMSO 0%, 100 µM tamoxifen 100%; at 92.2 µM (top of the series)
Outline: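 Apoptosis induction is scored as increased luminescence from caspase 3/7 substrate cleavage in rat hepatoma H-4-II-E cells exposed to compound for 16 hr. Activity is scaled between DMSO and 100 uM tamoxifen.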

[4] = Cellular Toxicity (caspase-3) Hek293 (AID 664); details: HEK293 caspase-3 activation, DMSO = 0%, 100 µM tamoxifen = 100%; at 92.2 µM (top of the series);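 further: cells exposed to compound for 16 h at 37 °C before readout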
Outline: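 Activation of caspase-3/7 is measured as increased luminescence from cleaved peptide-aminoluciferin substrate in HEK293 cells treated 16 hours at 37 °C. AC50 values come from Hill-equation fits of concentration-response data.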

[5] = Cellular Toxicity (caspase-3) N2a (AID 665);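 further: compound exposure lasted 16 h at 37 °C before readout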
Outline: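 Plated mouse neuroblastoma N2a cells received titrated compounds for 16 h in complete medium. Caspase activity was then detected with a peptide-aminoluciferin luminescent reagent.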

[6] = Cellular Toxicity (caspase-3) NIH 3T3 (AID 666);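 further: caspase signal read after 16 h compound exposure; 0% = DMSO basal and 100% = 100 µM tamoxifen stimulation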
Outline: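 Concentration-response qHTS in NIH 3T3 mouse fibroblasts scores caspase-3/7 activation as rising luminescence after 16 hr compound exposure. Signals are scaled between DMSO-only and 100 uM tamoxifen.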

[7] = Cellular Toxicity (caspase-3) Renal Proximal Tubule (AID 667); details: Potency: caspase-3 activation;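 further: cells exposed to compound for 16 hours at 37 °C before detection; 0% = DMSO basal and 100% = 10 µM staurosporine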
Outline: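 Primary rat proximal tubule cells, 1000/well, 5 h plating at 37 °C, then compound 16 h at 37 °C. Caspase-Glo 3/7 reagent, 1 h RT, luminescence. Normalized to DMSO (basal) and 10 uM staurosporine (100%); Hill-fit AC50.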

[8] = biological target: Cytochrome P450 3A4 (Homo sapiens) (UniProt P08684); test: qHTS Assay for Inhibitors and Substrates of Cytochrome P450 3A4 (AID 884); further: nearly all actives have a fitted effect of over 50% in size; further: potency means the concentration at half of the fitted maximal effect
Cytochrome P450 3A4 (Homo sapiens), sequence (P08684 whole entry, looked up): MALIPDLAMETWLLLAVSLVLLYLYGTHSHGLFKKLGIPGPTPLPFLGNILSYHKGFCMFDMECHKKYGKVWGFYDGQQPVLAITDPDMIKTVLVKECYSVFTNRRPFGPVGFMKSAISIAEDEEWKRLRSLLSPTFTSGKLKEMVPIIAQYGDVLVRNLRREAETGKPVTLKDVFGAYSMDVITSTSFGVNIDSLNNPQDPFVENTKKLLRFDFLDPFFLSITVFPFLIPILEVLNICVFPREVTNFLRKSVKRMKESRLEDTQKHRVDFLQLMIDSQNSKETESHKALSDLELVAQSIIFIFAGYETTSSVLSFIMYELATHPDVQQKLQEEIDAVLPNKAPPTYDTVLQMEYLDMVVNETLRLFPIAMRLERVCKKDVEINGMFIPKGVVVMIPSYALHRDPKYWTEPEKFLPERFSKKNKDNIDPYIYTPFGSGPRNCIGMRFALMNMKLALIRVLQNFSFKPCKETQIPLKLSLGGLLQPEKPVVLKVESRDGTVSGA
Outline: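 20 nM human CYP3A4 with 25 uM Luciferin-PPXE (at KM) in 200 mM KPO4, preincubated 10 min with compound; NADPH regeneration started a 60 min RT reaction. Luciferin detected by luminescence, normalized to 57 uM ketoconazole as full inhibition.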

[9] = Cell Viability - LYMP2-001 (AID 921);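 further: 0% = DMSO only and full inhibition = tetraoctylammonium bromide control wells; nearly all actives have a fitted effect of over 70% in size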
Outline: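 Human lymphoblastoid cells (Coriell), 2500 per well, were preincubated 5 hr at 37 C, then exposed to compounds in complete medium for 24 hr at 37 C. Cellular ATP was read by CellTiter-Glo luminescence; AC50 from Hill fits of concentration-response data.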

[10] = MultiTox-Fluor Cytotoxicity Assay - LYMP1-001 - Dead Cells (AID 946);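 further: 0% = DMSO and 100% = tetraoctylammonium bromide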
Outline: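 In this qHTS, 15 uM tetraoctylammonium bromide defined 100% and DMSO defined basal activity. Lymphoblastoid cells (LYMP1-001, 2500 per well) received compound for 16 hr at 37 C before a fluorogenic dead-cell substrate readout at 485/520 nm.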

[11] = MultiTox-Fluor Cytotoxicity Assay - LYMP1-001 - Live Cells (AID 947);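 further: 0% = DMSO only and full inhibition = tetraoctylammonium bromide control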
[12] = Cell Viability - LYMP1-002 - Assay at 16 hr (AID 948);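 further: 0% = DMSO alone and full effect = 92 µM tetraoctylammonium bromide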
Outline: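 Human lymphoblastoid cells (LYMP1-002), 2500/well, were preincubated 5 hr at 37 C, then exposed to compounds for 16 hr at 37 C in complete medium. Cellular ATP was read by CellTiter-Glo luminescence after 30 min at room temperature; AC50 from Hill fits.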

[13] = MultiTox-Fluor Cytotoxicity Assay - LYMP1-002 - Live Cells (AID 955); further: on the % scale 0 is the no-effect control and ±100 the full control effect
Outline: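 Cytotoxicity in the human lymphoblastoid line LYMP1-002 is measured as loss of live-cell protease activity after 16 h treatment in complete culture medium. AC50 is derived from Hill-equation fits of qHTS concentration-response data.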

[14] = MultiTox-Fluor Cytotoxicity Assay - LYMP1-002 - Dead Cells (AID 960);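 further: 0% = DMSO and 100% = tetraoctylammonium bromide; nearly all actives have a fitted effect of over 60% in size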
Outline: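 Acute cytotoxicity in a human lymphoblastoid line is scored as rising dead-cell protease signal after 16 hr exposure at 37 C, measured fluorometrically (485/520).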

[15] = MultiTox-Fluor Cytotoxicity Assay - LYMP1-003 - Dead Cells (AID 961);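 further: 0% = DMSO and 100% = tetraoctylammonium bromide; nearly all actives have a fitted effect of over 70% in size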
Outline: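 Acute toxicity is scored as increased dead-cell protease activity in human lymphoblastoid LYMP1-003 cells after 16 h compound exposure in complete culture medium. Activity is normalized to DMSO basal and 15 uM tetraoctylammonium bromide as full response.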

[16] = MultiTox-Fluor Cytotoxicity Assay - LYMP1-003 - Live Cells (AID 962);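 further: 0% = DMSO only and full loss = 92 µM tetraoctylammonium bromide; cytotoxic hits lower the live-cell protease signal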
Outline: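 Cells plated at 2500 per well and incubated 5 hr; compounds added and incubated 16 hr at 37 C; MultiTox-Fluor reagent added for 60 min at room temperature; fluorescence of liberated AFC measured at 405/510 nm.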

[17] = Cell Viability - LYMP1-003 - Assay at 24 hr (AID 963);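 further: plate controls were DMSO only for no effect and tetraoctylammonium bromide positive control for full effect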
Outline: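 Acute toxicity in LYMP1-003 lymphoblastoid cells: 24 hr compound treatment at 37 C, ATP measured with CellTiter-Glo after 30 min at room temperature. AC50 derived by fitting the Hill equation to qHTS titrations.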

[18] = Cell Viability - LYMP1-003 - Assay at 40 hr (AID 964); further: on the % scale 0 is the no-effect control and ±100 the full control effect; nearly all actives have a fitted effect of over 60% in size
Outline: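 This qHTS cytotoxicity screen treats human lymphoblastoid cells (LYMP1-003) with compounds for 40 hr and quantifies cellular ATP via luciferase luminescence.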

[19] = Cell Viability - LYMP2-003 (AID 965);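 further: cells exposed to compounds for 24 h before reading; 0% = DMSO only and full effect = 92 µM tetraoctylammonium bromide; nearly all actives have a fitted effect of over 50% in size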
Outline: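 Human lymphoblastoid cells (2500/well) were pre-incubated 5 hr at 37 C, then exposed to compounds over a concentration range for 24 hr at 37 C. Intracellular ATP was read by CellTiter-Glo luminescence; AC50 came from Hill-equation fits.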

[20] = biological target: Cytochrome P450 3A4 (Homo sapiens) (UniProt P08684); test: qHTS Assay for Activators of Cytochrome P450 3A4 (AID 885); further: nearly all actives have a fitted effect of over 65% in size
Outline: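 Quantitative HTS format: compounds preincubated with 20nM human CYP3A4 and Luciferin-PPXE substrate at KM, reaction started by NADPH regeneration, stopped after 60 min, luciferase luminescence read 20 min later.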

CCCOCC(C)O (configuration not stated)
inactive: caspase-3 activation [1] 0.289% | outcome [2] | caspase-3 activation [3] -0.784% | caspase-3 activation [4] -1.05% | outcome [5] | outcome [6] | Potency [7] | Potency [8] | Potency [9] | outcome [10] | outcome [11] | outcome [12] | outcome [13] | outcome [14] | Potency [15] | Potency [16] | Potency [17] | Potency [18] | Potency [19]

CC(C)(O)CCC(C)(C)O
inactive: caspase-3 activation [1] -1.06% | outcome [2] | caspase-3 activation [3] 0.513% | caspase-3 activation [4] 5.12% | outcome [5] | outcome [6] | Potency [7] | Potency [8] | Potency [9] | outcome [10] | outcome [11] | outcome [12] | outcome [13] | outcome [14] | Potency [15] | Potency [16] | Potency [17] | Potency [18] | Potency [19]

CC(C=O)Cc1ccc(C(C)(C)C)cc1 (configuration not stated)
inactive: caspase-3 activation [1] 0.925% | outcome [2] | caspase-3 activation [3] 0.297% | caspase-3 activation [4] -0.395% | outcome [5] | outcome [6] | Potency [7] | Potency [8] | Potency [9] | outcome [10] | outcome [11] | outcome [12] | outcome [13] | outcome [14] | Potency [15] | Potency [16] | Potency [17] | Potency [18]

NC(=O)NC(N)=O
inactive: caspase-3 activation [1] -0.43% | outcome [2] | caspase-3 activation [3] -0.188% | caspase-3 activation [4] 0.826% | outcome [5] | outcome [6] | Potency [7] | Potency [8] | Potency [9] | outcome [10] | outcome [11] | outcome [12] | outcome [13] | outcome [14] | Potency [15] | Potency [16] | Potency [17] | Potency [18] | Potency [19]

Cc1cscn1
inactive: caspase-3 activation [1] 0.991% | outcome [2] | caspase-3 activation [3] 0.996% | caspase-3 activation [4] 1.04% | outcome [5] | outcome [6] | Potency [7] | Potency [8] | Potency [9] | outcome [10] | outcome [11] | outcome [12] | outcome [13] | outcome [14] | Potency [15] | Potency [16] | Potency [17] | Potency [18] | Potency [19]

C1CCOC1
inactive: caspase-3 activation [1] -0.124% | outcome [2] | caspase-3 activation [3] 0.164% | caspase-3 activation [4] -1.25% | outcome [5] | outcome [6] | Potency [7] | Potency [8] | Potency [9] | outcome [10] | outcome [11] | outcome [12] | outcome [13] | outcome [14] | Potency [15] | Potency [16] | Potency [17] | Potency [18] | Potency [19]

CN(C)c1cccc(O)c1
inactive: caspase-3 activation [1] 1.93% | outcome [2] | caspase-3 activation [3] 2.04% | caspase-3 activation [4] 0.706% | outcome [5] | outcome [6] | Potency [7] | Potency [8] | Potency [9] | outcome [10] | outcome [11] | outcome [12] | outcome [13] | outcome [14] | Potency [15] | Potency [16] | Potency [17] | Potency [18] | Potency [19]

Cc1cccc(C)c1[N+](=O)[O-]
inactive: caspase-3 activation [1] 0.452% | outcome [2] | caspase-3 activation [3] -0.326% | caspase-3 activation [4] -0.173% | outcome [5] | outcome [6] | Potency [7] | Potency [8] | Potency [9] | outcome [10] | outcome [11] | outcome [12] | outcome [13] | outcome [14] | Potency [15] | Potency [16] | Potency [17] | Potency [18] | Potency [19]

O=C1NC(=O)c2cc([N+](=O)[O-])ccc21
active: Potency [8] 15.8 µM
inactive: caspase-3 activation [1] -0.781% | outcome [2] | caspase-3 activation [3] -0.832% | caspase-3 activation [4] -0.133% | outcome [5] | outcome [6] | Potency [7] | outcome [20] | Potency [9] | outcome [10] | outcome [11] | outcome [12] | outcome [13] | outcome [14] | Potency [15] | Potency [16] | Potency [17] | Potency [18] | Potency [19]

Nc1cc(S(=O)(=O)O)ccc1O
inactive: caspase-3 activation [1] 0.554% | outcome [2] | caspase-3 activation [3] -0.224% | caspase-3 activation [4] -0.175% | outcome [5] | outcome [6] | Potency [7] | Potency [8] | Potency [9] | outcome [10] | outcome [11] | outcome [12] | outcome [13] | outcome [14] | Potency [15] | Potency [16] | Potency [17] | Potency [18] | Potency [19]

C=Cc1ccc(C=C)cc1
inactive: caspase-3 activation [1] -0.657% | outcome [2] | caspase-3 activation [3] -0.942% | caspase-3 activation [4] 0.511% | outcome [5] | outcome [6] | Potency [7] | Potency [8] | Potency [9] | outcome [10] | outcome [11] | outcome [12] | outcome [13] | outcome [14] | Potency [15] | Potency [16] | Potency [17]

COC(=O)CS
inactive: caspase-3 activation [1] -1.25% | outcome [2] | caspase-3 activation [3] 0.405% | caspase-3 activation [4] -1.02% | outcome [5] | outcome [6] | Potency [7] | Potency [8] | Potency [9] | outcome [10] | outcome [11] | outcome [12] | outcome [13] | outcome [14] | Potency [15] | Potency [16] | Potency [17]

Cc1ccc(Cl)cc1
inactive: caspase-3 activation [1] 0.555% | outcome [2] | caspase-3 activation [3] 0.337% | caspase-3 activation [4] 0.748% | outcome [5] | outcome [6] | Potency [7] | Potency [8] | Potency [9] | outcome [10] | outcome [11] | outcome [12] | outcome [13] | outcome [14] | Potency [15] | Potency [16] | Potency [17] | Potency [18] | Potency [19]

c1ccc(Nc2ccccc2)cc1
inactive: caspase-3 activation [1] -0.717% | outcome [2] | caspase-3 activation [3] 0.361% | caspase-3 activation [4] -0.415% | outcome [5] | outcome [6] | Potency [7] | Potency [8] | Potency [9] | outcome [10] | outcome [11] | outcome [12] | outcome [13] | outcome [14] | Potency [15] | Potency [16] | Potency [17] | Potency [18] | Potency [19]
